Results on 37 compounds are retold here after PubChem BioAssay (Tox21).

Where “and” joins values, the source holds several entries; their conditions need not be identical. Identical values can stand only once. Records with an inconclusive call do not appear. Where a call stands in place of a potency, no number is given. Calls of active or inactive are those of the source. The call rests on the fitted dose curve; in most records, active means well fitted curve in the direction sought with a large enough effect in the repeat runs; inconclusive means weak or mixed curves; inactive means no such curve, though single readings can be large; an effect the other way counts as inactive or inconclusive.
Potency means the concentration at half of the fitted maximal effect.

One experiment can be described thus: Caspase-3/7 induction in CHO-K1 cells by small molecules, qHTS cell viability counter screen (AID 1346979). Further: nearly all actives have a fitted effect of over 35% in size. To be noted: CellTiter-Fluor fluorescence, 17 h; series mostly up to 92.4 µM. An outline of the steps:
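To flag cytotoxic compounds, treated CHO-K1 wild-type cells were given CellTiter-Fluor at 16hr and read fluorescently after 1hr at 37C; the caspase-3/7 luminescence was measured in these same wells.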
(In general: In qHTS, concentration-response curves come from the screen itself.)
For `CCCCCCCCCCCCCCCCCCn1cc[n+](C)c1`, the Potency was 4.3 µM (active).
Take `N#CC(Cl)Cl`: the Potency result was “inactive”.
For `CN(CCCC(=O)c1cccnc1)N=O`, the Potency entry was “inactive”.
Turning to `CCCSP(=O)(OCC)SCCC`, the Potency result was “inactive”.
With `CCOP(=S)(OCC)SCS(=O)(=O)C(C)(C)C`, the Potency result is “inactive”.
Same read-out and setting: to `COCC(=O)N(c1c(C)cccc1C)[C@H](C)C(=O)OC` belongs “inactive”; to `COC[C@H](C)N(C(=O)CCl)c1c(C)csc1C`, “inactive”.
Consider `CC(C)(C)C(O)/C(=C\c1ccc(Cl)cc1Cl)n1cncn1` (configuration not stated), for which the Potency was 37.1 µM (active).
Same read-out and setting: the result for `CC(c1ccc(O)cc1)c1ccc(O)cc1` reads “inactive”.
Still for that read-out and setting: the result for `CC(C)CC(C)(c1ccc(O)cc1)c1ccc(O)cc1` reads 61.3 µM (active) and 61.1 µM (active); that for `Cc1ccc(CCl)cc1`, “inactive”; that for `CCOC(=O)c1ccccc1S(=O)(=O)NC(=O)Nc1nc(Cl)cc(OC)n1`, “inactive”.
Same read-out and setting: the result for `CC(C)OS(C)(=O)=O` reads “inactive”; that for `N#CSCSC#N`, 9.91 µM (active) and 9.59 µM (active).
`COc1cccc2c1C(=O)c1c(O)c3c(c(O)c1C2=O)C[C@@](O)(C(=O)CO)CC3OC1CC(N2CCOC(OC)C2)C(O)C(C)O1` (some centres not stated): the Potency is 9.44 µM (active).
Still for that read-out and setting: to `Oc1ccc(C2(c3ccc(O)cc3)CCCCC2)cc1` belongs 57.9 µM (active); to `O=[N+]([O-])c1cc(C(F)(F)F)c(Cl)c([N+](=O)[O-])c1Cl`, 8.63 µM (active).
As to `CC(=O)[O-].[Tl+]`, the Potency was 43.5 µM (active).

The nature of a further experiment: Caspase-3/7 induction in CHO-K1 cells by small molecules, qHTS assay (AID 1346980). Further: nearly all actives have a fitted effect of over 15% in size. The following applies: CHO-K1 caspase-3/7 induction, Caspase-Glo luminescence, 17 h; series mostly up to 92.4 µM. The essentials: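 Wild-type cells were seeded at 1,500 per well and settled 5 hr at 37 C, 5% CO2, then exposed to DMSO-dissolved compounds for 17 hr. Caspase-Glo 3/7 reagent was added, and luminescence was read after 30min at room temperature.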
In the case of `CCCCCCCCCCCCCCCCCCn1cc[n+](C)c1`, the Potency result is “inactive”.
For the compound `N#CC(Cl)Cl`, the Potency entry was “inactive”.
The same measure, in the same setting: the result for `Nc1ccccc1C(=O)OC/C=C/c1ccccc1` reads “inactive”; that for `CN(CCCC(=O)c1cccnc1)N=O`, “inactive”; that for `C[C@H]1CC[C@@H]2[C@@H](C)[C@H]3[C@H](C[C@H]4[C@@H]5CC=C6CC(O[C@@H]7O[C@H](CO)[C@H](O)[C@H](O[C@@H]8O[C@H](CO)[C@@H](O)[C@H](O)[C@H]8O)[C@H]7O[C@H]7O[C@@H](C)[C@H](O)[C@@H](O)[C@H]7O)CC[C@]6(C)[C@H]5CC[C@]34C)N2C1` (some centres not stated), “inactive”.
Regarding `CCCSP(=O)(OCC)SCCC`, the Potency entry was “inactive”.
On to `CCOP(=S)(OCC)SCS(=O)(=O)C(C)(C)C`, for which the Potency entry is “inactive”.
On to `C[C@@H](Oc1ccc(Cl)cc1Cl)C(=O)O`, for which the Potency result was “inactive”.
Same read-out and setting: the result for `COCC(=O)N(c1c(C)cccc1C)[C@H](C)C(=O)OC` reads “inactive”; that for `COC[C@H](C)N(C(=O)CCl)c1c(C)csc1C`, “inactive”; that for `Cc1c(Cl)c(=O)oc2cc(OP(=O)(OCCCl)OCCCl)ccc12`, “inactive”.
`SCc1ccco1`: the Potency entry was “inactive”.
With `Nc1ccccc1C(=O)Oc1ccc2ccccc2c1`, the Potency result was “inactive”.
For the compound `CC(C)CCCCCCCOP(=O)(Oc1ccccc1)Oc1ccccc1`, the Potency entry was “inactive”.
Regarding `O=C(O)COc1nc(Cl)c(Cl)cc1Cl`, the Potency entry was “inactive”.
Regarding `CC(C)(C)C(O)/C(=C\c1ccc(Cl)cc1Cl)n1cncn1` (configuration not stated), the Potency entry is “inactive”.
For the compound `CC(c1ccc(O)cc1)c1ccc(O)cc1`, the Potency result is “inactive”.
On the same count and under the same terms, the result for `COC(=O)N(C(=O)N1COC2(C(=O)OC)Cc3cc(Cl)ccc3C2=N1)c1ccc(OC(F)(F)F)cc1` (configuration not stated) reads “inactive”; that for `CC(C)CC(C)(c1ccc(O)cc1)c1ccc(O)cc1`, “inactive”.
Still for that read-out and setting: the result for `ClC1=C(Cl)[C@]2(Cl)[C@H]3[C@H]([C@H]4C=C[C@H]3C4)[C@@]1(Cl)C2(Cl)Cl` reads “inactive”; that for `Cc1ccc(CCl)cc1`, “inactive”; that for `Cc1cc(Cl)ccc1O[C@H](C)C(=O)O`, “inactive”.
On to `CCOC(=O)c1ccccc1S(=O)(=O)NC(=O)Nc1nc(Cl)cc(OC)n1`, for which the Potency entry is “inactive”.
On to `CC(C)OS(C)(=O)=O`, for which the Potency entry was “inactive”.
With `N#CSCSC#N`, the Potency result is “inactive”.
For the compound `COc1cccc2c1C(=O)c1c(O)c3c(c(O)c1C2=O)C[C@@](O)(C(=O)CO)CC3OC1CC(N2CCOC(OC)C2)C(O)C(C)O1` (some centres not stated), the Potency was 0.168 µM (active).
Take `CCOP(=O)(NC(C)C)Oc1ccc(SC)c(C)c1` (configuration not stated): the Potency result is “inactive”.
On the same count and under the same terms, to `CC[C@H]1C[C@@H]2C[C@H]3c4[nH]c5ccc(OC)cc5c4CCN(C2)[C@@H]13` belongs “inactive”; to `Oc1ccc(C2(c3ccc(O)cc3)CCCCC2)cc1`, “inactive”; to `O=[N+]([O-])c1cc(C(F)(F)F)c(Cl)c([N+](=O)[O-])c1Cl`, 1.93 µM (active).
On the same count and under the same terms, to `COC(=O)N(C(=O)N1CO[C@@]2(C(=O)OC)Cc3cc(Cl)ccc3C2=N1)c1ccc(OC(F)(F)F)cc1` belongs “inactive”; to `Oc1cccc(-c2ccccc2)c1`, “inactive”.
As for `CS(=O)(=O)c1ccc(C(=O)C2C(=O)CCCC2=O)c([N+](=O)[O-])c1`, the Potency entry is “inactive”.
Still for that read-out and setting: the result for `CC(Cc1ccc(C(C)(C)C)cc1)CN1C[C@@H](C)O[C@@H](C)C1` (some centres not stated) reads “inactive”; that for `CC(=O)[O-].[Tl+]`, “inactive”.
The same measure, in the same setting: to `CCOC(=O)C1(c2ccccc2)CCN(CCC(C#N)(c2ccccc2)c2ccccc2)CC1` belongs “inactive”.

Another experiment in a line: Caspase-3/7 induction in HepG2 cells by small molecules, qHTS cell viability counter screen (AID 1346981). Further: nearly all actives have a fitted effect of over 30% in size. To be noted: CellTiter-Fluor fluorescence, 17 h; series mostly up to 92.4 µM. The essentials: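 Cell viability is measured as a cytotoxicity counter screen alongside the Caspase-Glo 3/7 readout in identical wells. Wild-type HepG2 cells are treated with test compounds for 16 hr at 37 C before CellTiter-Fluor addition and a 1-hr incubation.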
On to `CCCCCCCCCCCCCCCCCCn1cc[n+](C)c1`, for which the Potency was 68.2 µM (active).
The same measure, in the same setting: the result for `N#CC(Cl)Cl` reads “inactive”.
Same read-out and setting: the result for `Nc1ccccc1C(=O)OC/C=C/c1ccccc1` reads “inactive”; that for `CN(CCCC(=O)c1cccnc1)N=O`, “inactive”; that for `CCOP(=S)(OCC)SCS(=O)(=O)C(C)(C)C`, “inactive”.
The same measure, in the same setting: the result for `C[C@@H](Oc1ccc(Cl)cc1Cl)C(=O)O` reads “inactive”; that for `COCC(=O)N(c1c(C)cccc1C)[C@H](C)C(=O)OC`, “inactive”; that for `COC[C@H](C)N(C(=O)CCl)c1c(C)csc1C`, “inactive”.
Consider `SCc1ccco1`, for which the Potency result is “inactive”.
The same measure, in the same setting: to `Nc1ccccc1C(=O)Oc1ccc2ccccc2c1` belongs “inactive”; to `CC(C)CCCCCCCOP(=O)(Oc1ccccc1)Oc1ccccc1`, “inactive”.
Same read-out and setting: to `CC(C)(C)C(O)/C(=C\c1ccc(Cl)cc1Cl)n1cncn1` (configuration not stated) belongs 83 µM (active); to `CC(c1ccc(O)cc1)c1ccc(O)cc1`, “inactive”.
As for `COC(=O)N(C(=O)N1COC2(C(=O)OC)Cc3cc(Cl)ccc3C2=N1)c1ccc(OC(F)(F)F)cc1` (configuration not stated), the Potency entry was “inactive”.
For `CC(C)CC(C)(c1ccc(O)cc1)c1ccc(O)cc1`, the Potency was 68.7 µM (active) and 61.1 µM (active).
On the same count and under the same terms, the result for `ClC1=C(Cl)[C@]2(Cl)[C@H]3[C@H]([C@H]4C=C[C@H]3C4)[C@@]1(Cl)C2(Cl)Cl` reads “inactive”; that for `Cc1ccc(CCl)cc1`, “inactive”; that for `CCOC(=O)c1ccccc1S(=O)(=O)NC(=O)Nc1nc(Cl)cc(OC)n1`, “inactive”.
For the compound `CC(C)OS(C)(=O)=O`, the Potency entry was “inactive”.
As to `N#CSCSC#N`, the Potency is 62.5 µM (active) and 67.9 µM (active).
Same read-out and setting: to `COc1cccc2c1C(=O)c1c(O)c3c(c(O)c1C2=O)C[C@@](O)(C(=O)CO)CC3OC1CC(N2CCOC(OC)C2)C(O)C(C)O1` (some centres not stated) belongs 16.8 µM (active); to `Oc1ccc(C2(c3ccc(O)cc3)CCCCC2)cc1`, 51.6 µM (active); to `O=[N+]([O-])c1cc(C(F)(F)F)c(Cl)c([N+](=O)[O-])c1Cl`, 61.1 µM (active).
The same measure, in the same setting: the result for `COC(=O)N(C(=O)N1CO[C@@]2(C(=O)OC)Cc3cc(Cl)ccc3C2=N1)c1ccc(OC(F)(F)F)cc1` reads “inactive”; that for `OC(c1ccc(Cl)cc1)(c1ccc(Cl)cc1)C(Cl)(Cl)Cl`, “inactive”.
On to `Oc1cccc(-c2ccccc2)c1`, for which the Potency result was “inactive”.
Still for that read-out and setting: to `CC(Cc1ccc(C(C)(C)C)cc1)CN1C[C@@H](C)O[C@@H](C)C1` (some centres not stated) belongs “inactive”.
Same read-out and setting: the result for `CCOC(=O)C1(c2ccccc2)CCN(CCC(C#N)(c2ccccc2)c2ccccc2)CC1` reads “inactive”.
